Experimental data reported in PubChem BioAssay.
For some of these results: Potency and affinity values are given separately. The source made the active and inactive calls. Unless noted, the rule behind the calls is not given here.

Tests used:
[1] = antimalarial activity against Dd2 strain (AID 2302;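 active = growth inhibition above 50% at the single 2 µM test dose, taken to imply half-maximal potency below 2 µM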;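 note: 0% = DMSO untreated growth and 100% = chloroquine plus artemisinin killed control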); conditions: P. falciparum Dd2 in RBCs, LDH growth readout, 72 h; at 2 µM; stronger effect = higher value
[2] = HepG2 cytotoxicity, primary screen, cytotoxicity control for P. falciparum antimalarial project, cell-based, ATP luminescence (AID 2303;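 active = inhibition above 50%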;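 note: 0% = DMSO wells and 100% = digitonin-killed cells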); conditions: HepG2 viability, 24-48 h, at 10 µM, stronger effect = higher value
[3] = biological target: L-lactate dehydrogenase (Plasmodium falciparum (isolate CDC / Honduras)) (UniProt Q27743); assay: PfLDH activity inhibition – cell lysate, 3D7 strain, counter-screen for P. falciparum growth inhibition project (AID 2304);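 note: 0% = vehicle and 100% = reference inhibitor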; conditions: P. falciparum 3D7 crude extract, LDH APAD/NBT absorbance; at 2 µM; stronger effect = higher value
L-lactate dehydrogenase (Plasmodium falciparum (isolate CDC / Honduras)), sequence (Q27743 whole entry, looked up): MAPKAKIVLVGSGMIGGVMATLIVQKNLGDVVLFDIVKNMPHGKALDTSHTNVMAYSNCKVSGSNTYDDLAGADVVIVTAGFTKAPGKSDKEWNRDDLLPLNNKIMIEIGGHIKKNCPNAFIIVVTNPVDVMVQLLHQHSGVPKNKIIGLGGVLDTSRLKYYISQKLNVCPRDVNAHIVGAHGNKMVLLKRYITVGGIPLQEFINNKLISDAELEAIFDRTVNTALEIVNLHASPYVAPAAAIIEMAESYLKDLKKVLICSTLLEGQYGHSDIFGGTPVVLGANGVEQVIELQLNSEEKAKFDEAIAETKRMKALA

[4] = inhibition of 3D7 malaria parasite growth – strain 3D7 (AID 2306);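 note: 0% = DMSO wells and 100% = chloroquine plus artemisinin control wells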; conditions: P. falciparum 3D7 erythrocytic growth, LDH absorbance, 72 h; at 2 µM; stronger effect = higher value
[5] = biological target: Calcium-dependent protein kinase 1 (Plasmodium falciparum (isolate 3D7)) (UniProt P62344); assay: PfCDPK1 kinase inhibitors, biochemical, TCAMS library (AID 1159585; cut-off not given, nearly all actives have IC50 up to about 0.98 µM;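 note: inhibitors leave more ATP so luminescence rises with inhibition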); conditions: recombinant PfCDPK1, Kinase-Glo ATP depletion luminescence
Calcium-dependent protein kinase 1 (Plasmodium falciparum (isolate 3D7)), sequence (P62344 whole entry, looked up): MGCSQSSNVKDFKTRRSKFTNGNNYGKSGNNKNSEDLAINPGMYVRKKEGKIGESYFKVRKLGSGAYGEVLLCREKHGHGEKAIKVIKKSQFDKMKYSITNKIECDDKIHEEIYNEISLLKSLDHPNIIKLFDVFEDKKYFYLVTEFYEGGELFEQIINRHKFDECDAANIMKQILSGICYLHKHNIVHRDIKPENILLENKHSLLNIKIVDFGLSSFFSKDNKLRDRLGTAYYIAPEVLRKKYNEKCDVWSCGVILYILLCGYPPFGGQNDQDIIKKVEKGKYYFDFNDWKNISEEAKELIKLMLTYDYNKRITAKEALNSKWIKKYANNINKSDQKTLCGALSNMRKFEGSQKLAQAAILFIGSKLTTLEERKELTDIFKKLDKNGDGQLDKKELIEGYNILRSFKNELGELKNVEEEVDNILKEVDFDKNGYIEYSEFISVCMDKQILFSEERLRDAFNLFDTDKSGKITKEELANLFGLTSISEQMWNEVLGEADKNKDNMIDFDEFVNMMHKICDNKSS

[6] = biological target: Plasmodium falciparum protein kinase 6 (PK6, PF3D7_1337100) (UniProt Q8IDW1); assay: PfPK6 kinase inhibitors, biochemical, TCAMS library (AID 1159586); conditions: recombinant PfPK6, Kinase-Glo ATP depletion luminescence
Plasmodium falciparum protein kinase 6 (PK6, PF3D7_1337100), sequence (Q8IDW1 1-305): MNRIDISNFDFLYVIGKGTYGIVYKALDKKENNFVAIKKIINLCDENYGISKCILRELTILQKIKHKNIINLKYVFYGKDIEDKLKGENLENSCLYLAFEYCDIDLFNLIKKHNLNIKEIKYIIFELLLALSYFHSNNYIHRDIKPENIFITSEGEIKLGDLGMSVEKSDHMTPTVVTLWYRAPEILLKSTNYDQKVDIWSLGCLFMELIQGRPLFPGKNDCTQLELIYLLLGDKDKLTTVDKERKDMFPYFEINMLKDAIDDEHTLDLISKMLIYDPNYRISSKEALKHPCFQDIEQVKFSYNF

[7] = biological target: Protein kinase 7 (PK7), Plasmodium falciparum 3D7 (PF3D7_0213400) (UniProt Q7YTF7); assay: inhibition of Plasmodium PK7 catalytic activity – biochemical, TCAMS antimalarial set, Kinase-Glo luminescence (AID 1159587); conditions: recombinant PfPK7, Kinase-Glo ATP depletion luminescence
Protein kinase 7 (PK7), Plasmodium falciparum 3D7 (PF3D7_0213400), sequence (Q7YTF7 1-343): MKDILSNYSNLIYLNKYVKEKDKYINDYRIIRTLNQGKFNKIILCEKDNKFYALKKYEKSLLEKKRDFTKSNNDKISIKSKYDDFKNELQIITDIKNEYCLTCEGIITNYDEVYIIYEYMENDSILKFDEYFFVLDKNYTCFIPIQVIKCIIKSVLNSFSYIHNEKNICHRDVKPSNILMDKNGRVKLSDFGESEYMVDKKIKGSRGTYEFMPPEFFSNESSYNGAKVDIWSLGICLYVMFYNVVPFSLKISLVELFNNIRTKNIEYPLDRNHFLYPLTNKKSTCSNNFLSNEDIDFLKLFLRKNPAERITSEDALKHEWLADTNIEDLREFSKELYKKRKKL

[8] = biological target: Calcium-dependent protein kinase 4 (Plasmodium falciparum (isolate 3D7)) (UniProt Q8IBS5); assay: PfCDPK4 kinase inhibitors, biochemical, TCAMS library (AID 1159588; cut-off not given, nearly all actives have IC50 up to about 0.91 µM); conditions: recombinant PfCDPK4, Kinase-Glo ATP depletion luminescence
Calcium-dependent protein kinase 4 (Plasmodium falciparum (isolate 3D7)), sequence (Q8IBS5 whole entry, looked up): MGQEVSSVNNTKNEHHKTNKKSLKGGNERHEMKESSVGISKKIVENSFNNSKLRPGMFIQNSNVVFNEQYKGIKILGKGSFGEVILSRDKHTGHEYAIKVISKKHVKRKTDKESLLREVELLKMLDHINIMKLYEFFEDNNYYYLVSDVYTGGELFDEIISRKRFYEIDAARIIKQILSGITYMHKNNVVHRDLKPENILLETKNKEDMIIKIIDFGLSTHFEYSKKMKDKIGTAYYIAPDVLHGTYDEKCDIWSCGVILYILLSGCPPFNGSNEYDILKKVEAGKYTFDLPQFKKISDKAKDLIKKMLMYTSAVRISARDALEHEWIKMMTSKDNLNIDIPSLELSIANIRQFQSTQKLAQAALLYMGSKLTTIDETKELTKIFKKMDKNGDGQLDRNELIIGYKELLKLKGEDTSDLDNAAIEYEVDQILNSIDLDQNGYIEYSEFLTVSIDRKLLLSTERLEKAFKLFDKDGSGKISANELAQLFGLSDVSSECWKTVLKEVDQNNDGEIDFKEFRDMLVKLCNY

Cc1ccccc1C1CCN(C2CCC(NC(=O)/C=C/c3ccc(C(F)(F)F)cc3F)CC2)CC1 (stereo not drawn)
active: growth inhibition [1] 58% | inhibition [2] 72% | growth inhibition [4] 99%
inactive: inhibition [3] -2% | outcome [5] | outcome [6] | outcome [7] | outcome [8]

O=C(Nc1ccccc1O)C1CCN(c2ncnc3cc(-c4ccc(F)cc4)sc23)CC1
active: growth inhibition [1] 94% | growth inhibition [4] 97%
inactive: inhibition [2] 10% | inhibition [3] 4% | outcome [5] | outcome [6] | outcome [7] | outcome [8]

Cc1noc(C)c1-c1cccc(C(=O)NC2CCN(CCNC(=O)C(c3ccccc3)c3ccccc3)CC2)c1
inactive: inhibition [2] 27% | inhibition [3] 5% | outcome [5] | outcome [6] | outcome [7] | outcome [8]
active: growth inhibition [1] 74% | growth inhibition [4] 85%

c1ccc(-n2cncn2)cc1
active: growth inhibition [1] 96% | growth inhibition [4] 93%
inactive: inhibition [2] 0% | inhibition [3] 6% | outcome [5] | outcome [6] | outcome [7] | outcome [8]

Clc1cc(Cl)c2c(c1)C(NCCCNc1nc3ccccc3[nH]1)CCO2 (stereo not drawn)
inactive: growth inhibition [1] 31% | inhibition [2] 28% | inhibition [3] -4% | outcome [5] | outcome [6] | outcome [7] | outcome [8]
active: growth inhibition [4] 101%

COc1ccc(S(=O)(=O)N2CCOCC2)cc1NC(=O)c1cc2ccccc2o1
active: growth inhibition [4] 93%
inactive: growth inhibition [1] -1% | inhibition [2] 8% | inhibition [3] -2% | outcome [5] | outcome [6] | outcome [7] | outcome [8]

CCCS(=O)(=O)c1nc(S(=O)(=O)c2ccc(Cl)cc2)c(N2CCCCC2)s1
inactive: growth inhibition [1] 34% | inhibition [2] 3% | inhibition [3] -3% | outcome [5] | outcome [6] | outcome [7] | outcome [8]
active: growth inhibition [4] 87%

CC(C)Sc1nc2c(c(=O)n1Cc1ccco1)C1(CCCC1)Cc1ccccc1-2
active: growth inhibition [4] 98%
inactive: growth inhibition [1] 10% | inhibition [2] 8% | inhibition [3] 4% | outcome [5] | outcome [6] | outcome [7] | outcome [8]

O=C(/C=C/c1ccc(Cl)c(Cl)c1)NCCCCCN1CCC(C(=O)Nc2ccc(Cl)c(Cl)c2)CC1
inactive: growth inhibition [1] 0% | inhibition [3] -2% | outcome [5] | outcome [6] | outcome [7] | outcome [8]
active: inhibition [2] 73% | growth inhibition [4] 98%

Cc1cc(C(=O)CN2C(=O)NC3(CCCc4ccccc43)C2=O)c(C)n1Cc1ccco1 (stereo not drawn)
active: growth inhibition [4] 90%
inactive: growth inhibition [1] -5% | inhibition [2] 11% | inhibition [3] 4% | outcome [5] | outcome [6] | outcome [7] | outcome [8]

Cc1cc2[nH]c(-c3ccc(C(=O)NCCCN4CCN(c5cccc(Cl)c5)CC4)s3)nc2cc1Cl
inactive: inhibition [2] 7% | inhibition [3] -1% | outcome [5] | outcome [6] | outcome [7] | outcome [8]
active: growth inhibition [1] 93% | growth inhibition [4] 100%

CN(Cc1cccc(C#N)c1)C1CCN(c2cc(NC(=O)c3cccc(F)c3)ccn2)CC1
active: growth inhibition [4] 98%
inactive: growth inhibition [1] 15% | inhibition [2] -1% | inhibition [3] -3% | outcome [5] | outcome [6] | outcome [7] | outcome [8]

COc1cccc2c(NN=Cc3cccc(Cl)c3)ccnc12
inactive: inhibition [2] 19% | inhibition [3] 6% | outcome [5] | outcome [6] | outcome [7] | outcome [8]
active: growth inhibition [1] 77% | growth inhibition [4] 101%

N#Cc1ccc(/C=C/C(=O)NCCCCCN2CCN(C(=O)Nc3ccc(Cl)c(C(F)(F)F)c3)CC2)cc1
active: growth inhibition [4] 94%
inactive: growth inhibition [1] -7% | inhibition [2] 42% | inhibition [3] -1% | outcome [5] | outcome [6] | outcome [7] | outcome [8]

N#Cc1ccc2c(c1)CCN(CCC1CCC(NC(=O)c3cc4ccccc4[nH]3)CC1)CC2 (stereo not drawn)
active: growth inhibition [4] 89%
inactive: growth inhibition [1] 25% | inhibition [2] 17% | inhibition [3] -1% | outcome [5] | outcome [6] | outcome [7] | outcome [8]

Fc1ccc2nc(-c3ccc(-c4ccc(CN5CCN(CCN6CCOCC6)CC5)cc4)cc3)[nH]c2c1
active: growth inhibition [1] 100% | growth inhibition [4] 101%
inactive: inhibition [2] 38% | inhibition [3] -5% | outcome [5] | outcome [6] | outcome [7] | outcome [8]

CC(=O)N(C)c1ccc(C(=O)Nc2cccc(-c3cccc(-c4nc5c(C)cccc5[nH]4)c3)c2)cc1
active: growth inhibition [4] 89%
inactive: growth inhibition [1] 30% | inhibition [2] 11% | inhibition [3] -2% | outcome [5] | outcome [6] | outcome [7] | outcome [8]

Cc1cc(C)c(NC(=O)NC2CCN(CCCCCNC(=O)/C=C/c3ccc(Cl)c(Cl)c3)CC2)c(C)c1
active: growth inhibition [4] 103%
inactive: growth inhibition [1] 17% | inhibition [2] 30% | inhibition [3] 2% | outcome [5] | outcome [6] | outcome [7] | outcome [8]

CC(C)C[C@H](NC(=O)c1cc2ccccc2s1)C(=O)N[C@H]1CCN(Cc2ccc(OC3CCN(C)C3)c(Cl)c2)C1 (stereo partly drawn)
inactive: inhibition [3] 2% | outcome [5] | outcome [6] | outcome [7] | outcome [8]
active: growth inhibition [1] 65% | inhibition [2] 68% | growth inhibition [4] 97%

CNC(=O)COc1ccc(Nc2nnc(-c3ccc(C)c(S(=O)(=O)NCC4CCCO4)c3)c3ccccc23)cc1 (stereo not drawn)
active: growth inhibition [1] 68% | growth inhibition [4] 90%
inactive: inhibition [2] -8% | inhibition [3] 0% | outcome [5] | outcome [6] | outcome [7] | outcome [8]

CCCC(C)NC(=O)/C=C/c1ccccc1-c1cccc(OC)c1 (stereo not drawn)
active: growth inhibition [1] 59% | growth inhibition [4] 87%
inactive: inhibition [2] 0% | inhibition [3] 3% | outcome [5] | outcome [6] | outcome [7] | outcome [8]

Cc1ccc(C2(CN3CCC(NC(=O)c4ccn[nH]4)CC3)CCCCC2)cc1
active: growth inhibition [1] 96% | growth inhibition [4] 97%
inactive: inhibition [2] -6% | inhibition [3] -3% | outcome [5] | outcome [6] | outcome [7] | outcome [8]

COCCNCc1ncsc1-c1ccc2c(Nc3cc(O)ccc3C)ccnc2c1
inactive: growth inhibition [1] 40% | inhibition [2] 9% | inhibition [3] 6% | outcome [5] | outcome [6] | outcome [7] | outcome [8]
active: growth inhibition [4] 101%

Fc1ccc(COc2ccc(Nc3ncnc4ccc(I)cc34)cc2Cl)cc1
inactive: growth inhibition [1] 30% | inhibition [2] 28% | inhibition [3] -5% | outcome [5] | outcome [6] | outcome [7] | outcome [8]
active: growth inhibition [4] 86%

CN(C)CCOc1cc(NC(=O)Nc2ccc(-c3ccncc3)c(Cl)c2)ccc1I
active: growth inhibition [1] 100% | growth inhibition [4] 101%
inactive: inhibition [2] 43% | inhibition [3] 4% | outcome [5] | outcome [6] | outcome [7] | outcome [8]

COc1ccc(Oc2ccc(Nc3ccnc4ccc(C(F)(F)F)cc34)cc2)cc1OC
active: growth inhibition [4] 90%
inactive: growth inhibition [1] 17% | inhibition [2] -2% | inhibition [3] 2% | outcome [5] | outcome [6] | outcome [7] | outcome [8]

COc1cc2nc(N3CCC(CNC(=O)c4ccc(-c5ccc(C#N)cc5C)cc4)CC3)nc(N)c2cc1OC
inactive: inhibition [2] 28% | inhibition [3] -4% | outcome [5] | outcome [6] | outcome [7] | outcome [8]
active: growth inhibition [1] 99% | growth inhibition [4] 101%

O=C(Nc1ccccc1)N(Cc1cccc(-c2ccc(CNCCc3ccccc3)cc2)c1)C1CCN(Cc2ccccc2)CC1
inactive: inhibition [3] 3% | outcome [5] | outcome [6] | outcome [7] | outcome [8]
active: growth inhibition [1] 95% | inhibition [2] 100% | growth inhibition [4] 101%

CCN1CCCC(CNC(=O)/C(=C/C=C/c2cc3cc(Cl)c(Cl)cc3[nH]2)OC)C1 (stereo not drawn)
active: growth inhibition [1] 89% | growth inhibition [4] 93%
inactive: inhibition [2] 33% | inhibition [3] -1% | outcome [5] | outcome [6] | outcome [7] | outcome [8]

CN(C)CCN(C)Cc1cccc(-c2ccc3c(Nc4cc(O)c(Cl)cc4F)ccnc3c2)c1
active: growth inhibition [1] 70% | growth inhibition [4] 101%
inactive: inhibition [2] 14% | inhibition [3] -5% | outcome [5] | outcome [6] | outcome [7] | outcome [8]

CCn1c(=O)c(C(=O)Nc2cc(Cl)c(OC)cc2OC)nc2ccccc21
active: growth inhibition [1] 84% | growth inhibition [4] 86%
inactive: inhibition [2] 19% | inhibition [3] 6% | outcome [5] | outcome [6] | outcome [7] | outcome [8]

CCOC(=O)c1ccc(NC(=O)N[C@@H](Cc2ccccc2)C(=O)NC2CCN(Cc3ccc(O)c(OC)c3)C2)cc1 (stereo partly drawn)
active: growth inhibition [4] 88%
inactive: growth inhibition [1] 0% | inhibition [2] -1% | inhibition [3] -2% | outcome [5] | outcome [6] | outcome [7] | outcome [8]

CN(C)CC(O)C(c1ccccc1)c1cccc(Br)c1 (stereo not drawn)
inactive: growth inhibition [1] 9% | inhibition [2] 22% | inhibition [3] -8% | outcome [5] | outcome [6] | outcome [7] | outcome [8]
active: growth inhibition [4] 98%

COc1ccc(CNc2cc(C)nc3sc4c(c23)CCC2(C4)OCCO2)cc1
inactive: growth inhibition [1] 2% | inhibition [2] 4% | inhibition [3] -7% | outcome [5] | outcome [6] | outcome [7] | outcome [8]
active: growth inhibition [4] 96%

COc1ccc2ncc(Cl)c(CCN3C[C@H](CNCc4ccc5c(n4)NC(=O)CS5)[C@H](O)C3)c2n1
active: growth inhibition [4] 94%
inactive: growth inhibition [1] 16% | inhibition [2] 2% | inhibition [3] 3% | outcome [5] | outcome [6] | outcome [7] | outcome [8]

N=c1n(Cc2ccccc2)c2ccccc2n1CC(O)c1ccc(Cl)cc1 (stereo not drawn)
active: growth inhibition [1] 75% | growth inhibition [4] 96%
inactive: inhibition [2] 26% | inhibition [3] -1% | outcome [5] | outcome [6] | outcome [7] | outcome [8]

Nc1ccn([C@@H]2O[C@H](COC(c3ccccc3)(c3ccccc3)c3ccccc3)[C@@H](O)[C@@H]2O)c(=O)n1
active: growth inhibition [4] 93%
inactive: growth inhibition [1] 2% | inhibition [2] 26% | inhibition [3] 1% | outcome [5] | outcome [6] | outcome [7] | outcome [8]

O=C(Nc1ccccc1N1CCOCC1)c1ncoc1-c1ccccc1C(F)(F)F
inactive: inhibition [2] -2% | inhibition [3] 7% | outcome [5] | outcome [6] | outcome [7] | outcome [8]
active: growth inhibition [1] 60% | growth inhibition [4] 89%

N#Cc1cc(C(=O)c2cc(Br)ccc2O)cn(C2CCCCC2)c1=O
inactive: growth inhibition [1] 9% | inhibition [2] 3% | inhibition [3] 3% | outcome [5] | outcome [6] | outcome [7] | outcome [8]
active: growth inhibition [4] 89%

COc1cc2c(cc1NS(=O)(=O)c1ccc(OCc3ccc(Br)cc3)cc1)CCN(C1CCC1)CC2
inactive: growth inhibition [1] 30% | inhibition [2] 36% | inhibition [3] 2% | outcome [5] | outcome [6] | outcome [7] | outcome [8]
active: growth inhibition [4] 94%

O=C(NCCc1cccc(Cl)c1Cl)c1cnc(N2CCN(c3ccncc3)CC2)c(Cl)c1
active: growth inhibition [1] 99% | growth inhibition [4] 100%
inactive: inhibition [2] 47% | inhibition [3] 0% | outcome [5] | outcome [6] | outcome [7] | outcome [8]
